From PubChem BioAssay
The list is not random: actives were taken first. Their share in the collection is about 3.6%.
mHTT CaM bind: mutant huntingtin-calmodulin interaction inhibitors – biochemical, AlphaScreen, primary screen. P42858. AlphaScreen His-mHTT/GST-CaM binding, luminescence. inhibition, % at 15 µM. 190,000 compounds, 3.6% hits. AID 1671202, 2021
Target sequence (P42858 whole entry, looked up, change not shown): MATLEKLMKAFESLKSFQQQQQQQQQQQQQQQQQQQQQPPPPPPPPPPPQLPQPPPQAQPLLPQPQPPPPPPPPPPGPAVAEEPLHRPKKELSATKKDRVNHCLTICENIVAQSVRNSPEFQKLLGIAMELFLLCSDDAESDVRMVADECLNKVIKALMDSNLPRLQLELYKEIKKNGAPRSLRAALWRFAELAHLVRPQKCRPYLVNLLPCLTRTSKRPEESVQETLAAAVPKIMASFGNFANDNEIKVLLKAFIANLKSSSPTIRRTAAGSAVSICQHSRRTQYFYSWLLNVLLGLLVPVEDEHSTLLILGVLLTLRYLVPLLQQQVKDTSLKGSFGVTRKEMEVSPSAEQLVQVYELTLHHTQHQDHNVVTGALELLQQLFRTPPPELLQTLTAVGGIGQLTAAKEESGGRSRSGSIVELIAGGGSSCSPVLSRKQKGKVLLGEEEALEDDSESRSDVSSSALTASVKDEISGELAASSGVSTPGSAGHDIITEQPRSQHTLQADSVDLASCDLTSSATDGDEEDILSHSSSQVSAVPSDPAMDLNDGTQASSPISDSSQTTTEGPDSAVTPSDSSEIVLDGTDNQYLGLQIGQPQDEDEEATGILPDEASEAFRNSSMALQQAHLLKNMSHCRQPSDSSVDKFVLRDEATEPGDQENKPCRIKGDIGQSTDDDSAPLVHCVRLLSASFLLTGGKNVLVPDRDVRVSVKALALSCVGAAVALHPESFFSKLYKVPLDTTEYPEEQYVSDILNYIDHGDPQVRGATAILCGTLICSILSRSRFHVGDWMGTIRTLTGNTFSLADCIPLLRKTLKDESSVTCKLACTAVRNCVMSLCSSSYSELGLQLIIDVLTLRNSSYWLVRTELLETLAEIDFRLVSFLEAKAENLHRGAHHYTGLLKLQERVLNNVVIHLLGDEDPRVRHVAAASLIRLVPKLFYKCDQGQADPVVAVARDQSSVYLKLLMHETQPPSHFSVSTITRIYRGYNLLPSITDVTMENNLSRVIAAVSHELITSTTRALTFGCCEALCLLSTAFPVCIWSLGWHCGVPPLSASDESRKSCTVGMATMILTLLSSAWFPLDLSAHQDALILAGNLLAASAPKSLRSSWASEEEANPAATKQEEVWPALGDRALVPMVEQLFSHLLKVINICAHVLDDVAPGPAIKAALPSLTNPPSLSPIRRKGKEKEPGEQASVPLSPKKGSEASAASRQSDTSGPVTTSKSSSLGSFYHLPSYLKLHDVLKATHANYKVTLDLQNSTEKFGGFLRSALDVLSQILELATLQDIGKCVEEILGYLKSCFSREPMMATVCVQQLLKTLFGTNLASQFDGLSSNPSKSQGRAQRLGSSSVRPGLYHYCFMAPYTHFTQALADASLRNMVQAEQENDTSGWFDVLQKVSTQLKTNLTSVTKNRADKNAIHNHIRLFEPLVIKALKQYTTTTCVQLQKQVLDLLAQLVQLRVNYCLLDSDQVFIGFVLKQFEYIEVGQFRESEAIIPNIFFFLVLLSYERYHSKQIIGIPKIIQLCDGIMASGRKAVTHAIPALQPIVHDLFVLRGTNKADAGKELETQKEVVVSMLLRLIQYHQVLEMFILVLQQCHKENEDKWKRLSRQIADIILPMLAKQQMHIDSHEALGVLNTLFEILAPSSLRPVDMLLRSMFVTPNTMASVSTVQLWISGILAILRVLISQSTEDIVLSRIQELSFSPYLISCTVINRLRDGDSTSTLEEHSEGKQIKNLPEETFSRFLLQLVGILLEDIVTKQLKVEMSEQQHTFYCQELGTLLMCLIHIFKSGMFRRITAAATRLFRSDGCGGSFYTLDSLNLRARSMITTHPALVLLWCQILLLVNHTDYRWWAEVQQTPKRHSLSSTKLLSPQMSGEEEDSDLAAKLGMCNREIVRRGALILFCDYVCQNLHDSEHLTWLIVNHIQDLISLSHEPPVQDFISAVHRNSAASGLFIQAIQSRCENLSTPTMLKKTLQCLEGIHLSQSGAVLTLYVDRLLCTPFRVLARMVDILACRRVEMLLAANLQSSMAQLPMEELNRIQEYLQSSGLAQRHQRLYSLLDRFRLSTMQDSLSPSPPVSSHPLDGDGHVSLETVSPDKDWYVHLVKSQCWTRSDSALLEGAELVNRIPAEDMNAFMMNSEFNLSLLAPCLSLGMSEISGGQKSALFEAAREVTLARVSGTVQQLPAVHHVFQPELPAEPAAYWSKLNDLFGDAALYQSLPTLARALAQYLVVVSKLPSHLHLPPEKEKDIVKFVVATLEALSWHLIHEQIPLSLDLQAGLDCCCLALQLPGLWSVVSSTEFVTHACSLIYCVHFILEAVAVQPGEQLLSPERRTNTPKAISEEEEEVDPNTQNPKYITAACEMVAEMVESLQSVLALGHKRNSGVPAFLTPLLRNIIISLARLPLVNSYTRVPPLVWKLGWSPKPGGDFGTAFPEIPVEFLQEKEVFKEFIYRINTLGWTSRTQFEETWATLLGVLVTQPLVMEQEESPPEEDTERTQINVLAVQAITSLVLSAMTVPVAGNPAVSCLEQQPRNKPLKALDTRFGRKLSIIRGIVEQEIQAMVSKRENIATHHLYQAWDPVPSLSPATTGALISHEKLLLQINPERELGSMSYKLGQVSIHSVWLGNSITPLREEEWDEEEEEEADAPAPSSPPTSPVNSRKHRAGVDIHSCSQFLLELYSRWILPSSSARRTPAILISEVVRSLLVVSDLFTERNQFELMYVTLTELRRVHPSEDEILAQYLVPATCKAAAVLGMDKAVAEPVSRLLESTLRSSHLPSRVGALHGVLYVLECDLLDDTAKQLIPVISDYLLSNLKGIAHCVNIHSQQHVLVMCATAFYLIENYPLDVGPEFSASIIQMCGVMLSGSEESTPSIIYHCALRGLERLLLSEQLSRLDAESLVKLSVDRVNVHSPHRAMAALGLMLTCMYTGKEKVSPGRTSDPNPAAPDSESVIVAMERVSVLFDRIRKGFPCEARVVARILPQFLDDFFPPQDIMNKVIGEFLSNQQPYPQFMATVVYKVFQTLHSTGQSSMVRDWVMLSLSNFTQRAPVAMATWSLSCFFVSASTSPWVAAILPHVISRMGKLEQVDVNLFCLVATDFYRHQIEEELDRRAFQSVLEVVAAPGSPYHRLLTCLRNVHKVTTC
Pf apPOL block: Pf-apPOL inhibitors, biochemical, fluorescence. Plasmodium falciparum apicoplast DNA polymerase (apPOL). inhibition, % at 10 µM. 210,000 compounds, 0.25% hits. Recombinant Pf-apPOL, molecular beacon fluorescence, 1.5 h. AID 1794808, 2022
Hits are given with their value; i = inactive; nt = not tested or not shown. Cut-off read from the data, not from the text of the source: active = inhibition above about 50%; inactive = the rest.

SMILES	mHTT CaM bind	Pf apPOL block
Cn1nc(COc2ccccc2)c2c1CCN(C(=O)NCC1CCCO1)C2 (centres undefined)	i	i
O=[N+]([O-])c1ccc(N2N=C(c3ccc(O)cc3)CC2c2ccc(F)cc2)cc1 (centres undefined)	98	i
CCCN1C(=O)/C(=C2/SC(=N)NC2=O)c2cc(Br)ccc21	i	i
Cc1cc(C(=O)Nc2ccc(C(=O)O)cc2)ccc1[N+](=O)[O-]	i	i
Cn1ccnc1SCC(=O)N1c2ccccc2C(C)(c2ccc(Cl)cc2)CC1(C)C (centres undefined)	61	i
COc1ccccc1C1CC(c2ccc(C)cc2C)=NN1C(=O)CN1CCOCC1 (centres undefined)	63.1	i
CC(=O)Nc1ccc(S(=O)(=O)NCCC2CCN(C(=O)c3ccccc3)CC2)cc1	i	i
CNCC(O)Cn1c2c(c3ccccc31)CCCC2 (centres undefined)	i	i
Cc1ccc(S(=O)(=O)N=C2C=C(Nc3cccc(C(=O)O)c3)C(=O)c3ccccc32)cc1	62	i
CCSc1ccsc1C1C(C#N)=C(N)N(c2ccccc2)C2=C1C(=O)CCC2 (centres undefined)	i	i
CC(/C=C1\N=C(c2ccc(C)c([N+](=O)[O-])c2)OC1=O)=C\c1ccccc1	i	i
Cc1c(C(N)=O)cc(-c2ccc(F)cc2)n1C	i	i
CCCN(Cc1ccccc1)C(=O)Nc1ccc2nsnc2c1	i	i
CC1=C(C(=O)Nc2ccc(F)cc2F)C(c2ccsc2)C2=C(CC(c3ccccc3)CC2=O)N1 (centres undefined)	i	i
Oc1c(C(Nc2cccc(Cl)c2)c2ccccn2)ccc2cccnc12 (centres undefined)	100	i
CC1=NOC(=O)/C1=C/c1ccc(-c2ccccc2)o1	i	i
Cc1ccsc1C=C1C(=O)c2ccccc2C1=O	50.0	i
CCOc1ccc(Nc2c([N+](=O)[O-])cc([N+](=O)[O-])c3cccnc23)cc1	i	i
CCN(CC)c1ccc(N)c(C)c1	58	i
COc1ccc(NCC(O)Cn2c(C)c(C)c3ccccc32)cc1 (centres undefined)	57	i
Cc1cccc(Oc2ccc(N3C(=O)C=CC3=O)cc2)c1C	i	i
CC(=O)N(CCC1(c2ccccc2)CCOC(C)(C)C1)Cc1ccc(N(C)C)cc1 (centres undefined)	75	i
Cc1c(C(=O)N2CCC3(CC2)OCCO3)sc2ncn(C)c(=O)c12	i	i
COc1ccc(C=C2Oc3c(ccc4c3CN(c3ccc5c(c3)OCO5)CO4)C2=O)cc1OC	58.7	i
O=C(Cc1nc(-c2ccccc2)n[nH]1)Nc1ccc(Cl)cc1	i	i
SMILES	mHTT CaM bind	Pf apPOL block
O=C(Nc1nccs1)C1COc2ccccc2O1 (centres undefined)	i	i
O=[N+]([O-])c1ccccc1CSc1nnnn1-c1ccccc1	i	i
Cc1cc(C(=O)Nc2nnc(-c3csc(C)n3)o2)c(C)o1	77.6	i
Cc1nn(-c2ccccc2)c2sc(C(=O)NC(C)C)cc12	i	i
Cc1cc(C)c(C#N)c(SC/C=C/c2ccccc2)n1	i	i
CCNS(=O)(=O)c1cccc2c1C(=O)c1ccccc1C2=O	i	i
CCOc1ccc(-c2[nH]nc3c2C(c2ccc(F)cc2)C(C#N)=C(N)O3)c(OCC)c1 (centres undefined)	i	i
OC(CN1CCOCC1)Cn1c2ccc(Br)cc2c2cc(Br)ccc21 (centres undefined)	91	i
O=C1C(=O)N(Cc2ccc(Cl)c(Cl)c2)c2ccc([N+](=O)[O-])cc21	91.0	i
C=CCn1c(=O)c(C(=O)Nc2ccccc2)c(O)c2ccccc21	i	i
COc1ccc(Nc2nc(-c3ccc(C)c(C)c3)cs2)cc1	i	i
COc1ccc(Br)cc1C(NC(=O)OC(C)(C)C)C(=O)O (centres undefined)	i	i
COCc1nn(CC2CC2)c2c1CN(S(=O)(=O)c1cnc[nH]1)CC2	i	i
N#CC1=C(S)NC(O)(c2ccccc2)C([n+]2ccc3ccccc3c2)C1c1cccc(F)c1 (centres undefined)	69.0	i
Cc1nnc(N2C(=O)C(O)=C(C(=O)c3cccs3)C2c2ccc(Cl)c(Cl)c2)s1 (centres undefined)	92	i
Cc1cc(C(=O)NNc2ccc(Cl)cc2)cc(Cl)n1	nt	i
Oc1c(C(Nc2ccccn2)c2ccccc2F)ccc2cccnc12 (centres undefined)	100	i
COc1ccc(CNC(=O)c2cn3ccc(C)cc3n2)cc1	i	i
O=C(c1ccccc1)N1CCC(CCNS(=O)(=O)c2cccc(F)c2)CC1	i	i
Fc1ccc(C2Nc3ccc(F)cc3C3C=CCC32)cc1 (centres undefined)	94	i
Cc1oc(C2CCN(C(=O)c3ccc(Cl)s3)CC2)nc1C(=O)N(C)C	i	i
CC1CCC(C)N(C(=O)c2cc3n(n2)C(C(F)(F)F)CC(c2ccccc2)N3)C1 (centres undefined)	i	i
O=C(O)c1ccc2c(c1)C1C=CCC1C(c1ccc(Cl)cc1Cl)N2 (centres undefined)	67	i
O=C(Cc1cccs1)Nc1nnc(C2CC(=O)N(c3ccccc3)C2)o1 (centres undefined)	59.5	i
Cc1c(N=Cc2cn(-c3ccccc3)nc2-c2cccnc2)c(=O)n(-c2ccccc2)n1C	i	i
SMILES	mHTT CaM bind	Pf apPOL block
O=C(O)c1cc(N2C(=O)/C(=C/c3ccc([N+](=O)[O-])cc3)C=C2c2ccccc2)ccc1O	88.0	i
O=C(Cc1ccc(Cl)cc1)NCc1cccnc1	i	i
COc1ccc(-c2csc(NC(=O)c3cccs3)n2)cc1	i	i
CC(C)N1CCC2(CC1)N=C(c1ccccc1O)CC(c1ccccc1O)N2 (centres undefined)	i	i
COc1ccc(C2=NC3(CCCCC3)N(CC(=O)Nc3ccc(F)cc3)C2=O)cc1	66	i
Cc1oc(C2CCN(S(=O)(=O)c3ccccc3)CC2)nc1C(=O)N1CCOCC1	i	i
COc1ccc(-c2csc(Nc3cc(C)ccn3)n2)cc1	i	i
Cc1ccc(S(=O)(=O)N2CCCCC2CCNS(=O)(=O)C2CC2)cc1 (centres undefined)	i	i
O=C(c1nn2c(c1Cl)NC(c1ccccc1)CC2C(F)(F)F)N1CCCCC1 (centres undefined)	i	i
CCNc1nc(-c2ccccc2)cs1	nt	i
COc1ccc(CN2CCCC2c2cc(C(C)C)no2)c(OC)c1OC (centres undefined)	i	i
O=c1[nH]c2ccccc2nc1CN1CCN(c2cccc(Cl)c2)CC1	i	i
CN1C(=O)C(CCCN=C(N)N)NC1=S (centres undefined)	i	nt
O=c1[nH]c2ccc(N=Cc3cc([N+](=O)[O-])c(Cl)cc3Cl)cc2[nH]1	94.0	i
CCOc1ccc(-c2csc(Nc3ccccn3)n2)cc1	i	i
CC1CCN(C(=O)c2cnn3c(-c4ccc(C(C)C)cc4)ccnc23)CC1	i	i
Cc1ccc(N2C(=O)C3C(C2=O)C2(C)CC3(C)CC2=O)c(C)c1 (centres undefined)	i	i
Cc1cc(O)c2c(c1)OC(=Cc1ccc(F)cc1)C2=O	i	i
O=C(Cc1ccc(NS(=O)(=O)Cc2ccccc2Cl)cc1)N1CCOCC1	i	i
CCC(=O)N1CCc2cc(Br)cc(S(=O)(=O)Nc3ccc(CC)cc3)c21	i	i
